In PubChem BioAssay (NCATS):
Inconclusive results are not listed. Activity calls are given as the source filed them. Calls follow the shape of the dose curve; as a rule, active = well fitted activation curve with a large enough effect; inconclusive = small, poorly fitted or top-dose-only effect; inactive = flat fitted curve, though single readings scatter. Where a SMILES comes first, the peptide text is derived from it. The star is where a group is joined. Cbz = O=C(OCc1ccccc1)*; CH2Cl = ClC*

Assay: Primary redox qHTS assay for identification of artifact compounds. (AID 1845223)
Conditions: Amplex Red/HRP redox cycling with DTT, fluorescence; series mostly up to 53.8 µM; redox activity (% of DA3003): at the top concentration
Source text: PI: Alexander Tropsha Ph.D.
UNC Eshelman School of Pharmacy
University of North Carolina, Chapel Hill, North Carolina
Hits from high-throughput screening (HTS) of chemical libraries are often false positives due to their interference with the assay detection technology. In response to this problem, we generated the largest publicly available library of chemical liabilities and developed a free webtool to predict HTS artifacts, both of which are described herein. More specifically, we generated, curated, and integrated HTS datasets for thiol reactivity, redox activity, and luciferase (firefly and nano) activity. Using these curated datasets, we developed and validated several Quantitative Structure-Interference Relationship (QSIR) models to predict nuisance behavior. […] These models were employed for virtual profiling of the National Center for Advancing Translational Science's (NCATS) in-house library, and 256 compounds for each assay were selected for the experimental validation of nuisance behavior. The BA for these external predictions ranged from 58 to 78% for compounds within the applicability domains of the models. […] The models developed in this study, along with aggregation models previously developed by our group (SCAM Detective) were implemented in "Liability Predictor," an online tool which may be used as part of chemical library design or for triaging HTS hits. Both the models and the curated datasets are publicly available at https://liability.mml.unc.edu/.
SEQUENCE No. (e.g., 1, 2, 3, etc.); […] (e.g., Cells, Incubation, Reagent, etc.); VALUE; DESCRIPTION.
1; Reagent; 3 uL; Amplex Red and HRP mixture.
2; Compounds and control; 16 nL; Kalypsis pin tool (Wako USA) equipped with a 1536-well pin head. […]
6; Detection; Fluorescence, ViewLux microplate reader, 525 nm excitation, 598 nm emission.
NOTES (numbers refer to Sequence numbers above)
1. 3 uL of a mixture containing Amplex Red (25 uM final concentration) and horseradish peroxidase (HRP; 250 mU/mL final concentration) in assay buffer (HBSS) was dispensed into all wells of a 1536-well assay plate (solid-bottom black plate; Greiner Bio One, Monroe, NC).
2. A Wako Pin-tool (Wako Automation, Richmond, VA) was used to transfer 16 nL of compounds (consisting of 7-plates in qHTS format, final concentration range 18.3 nM to 114 uM) or control DA3003 (final concentration range 1.22 nM to 40 uM).
3. 15 min. incubation at room temperature protected from light.
4. 1 uL of DTT (prepared fresh; final concentration 250 uM) was dispensed for a final assay volume of 4 uL.
5. Plates were centrifuged (121xg, 15 seconds) and incubated for 30 minutes at room temperature protected from light.
6. Samples were read for fluorescence (Ex/Em = 525(20)/598(25) nm) on a ViewLux CCD imager (PerkinElmer). Data were normalized to DMSO (0% activity) and DA3003 (10 uM final concentration; 100% activity) and the resulting percent inhibition data were fitted to a 4-parameter Hill equation using NCATS in-house software.

Row | SMILES | redox activity (% of DA3003)
1 | NC(=O)N1CCC(CC(=O)N2CCC(C3c4ncc(Br)cc4CCc4cc(Cl)cc(Br)c43)CC2)CC1 (stereo not given) | 3.67% (inactive)
2 | Cc1[nH]c2ccccc2c1CCNC(=O)c1cccs1 | -6.12% (inactive)
3 | Cn1ncc(Cl)c1-c1cc(C(=O)N[C@H](CN)Cc2ccc(F)c(F)c2)oc1Cl | -2.71% (inactive)
4 | COc1ccc(CN2CCN(C(=O)CCNC(=O)c3ccc(C(C)(C)C)cc3)CC2)cc1 | 12% (inactive)
5 | CC(C)NC(=O)COc1cccc(-c2nc(Nc3ccc4[nH]ncc4c3)c3ccccc3n2)c1 | 1.93% (inactive)
6 | O=C(NCCCCN1CCN(c2cccc(Cl)c2Cl)CC1)c1cc2ccccc2s1 | 12.7% (inactive)
7 | CCCC1(CCC)CCC2(CCN(CCCN(CC)CC)C2)CC1 | 11.3% (inactive)
8 | Cn1ncc(Cl)c1-c1cc(C(=O)N[C@H](CN)Cc2ccc(F)c(F)c2)sc1Cl | 2.51% (inactive)
9 | CC(C)C[C@H](NC(=O)CNC(=O)OCc1ccccc1)C(=O)N[C@@H](Cc1ccccc1)C(=O)CCl (Cbz-Gly-Leu-Phe-CH2Cl) | 10.6% (inactive)
10 | CC(=O)OCC(=O)[C@@]12O[C@@H]1C[C@H]1[C@@H]3CC=C4C[C@@H](O)CC[C@]4(C)[C@H]3CC[C@@]12C | -3.69% (inactive)
11 | CC(=O)NCc1cccc(OC[C@@H](O)CNCCc2ccc(NS(=O)(=O)c3ccccc3)cc2)c1 | 19.8% (inactive)
12 | CNC(=O)COC(=O)N1CCC(CCc2ccc(Cl)cc2)CC1 | -6.27% (inactive)
13 | N#Cc1ccc(-c2ccc(S(=O)(=O)Nc3cccc(N)n3)cc2)cc1 | -1.36% (inactive)
14 | CCCC(CCC)C(=O)Nc1ccn([C@@H]2O[C@H](CO)[C@@H](O)C2(F)F)c(=O)n1 | -2.24% (inactive)
15 | COc1cc2nc(N3CCN(C(=O)COc4c(OC)cccc4C(C)C)CC3)nc(N)c2cc1OC | 16.6% (inactive)
16 | C=C(C(=O)O)[C@@H]1CC=C(CCC(C)=O)[C@@H](C)CC1 | 5.48% (inactive)
17 | O=S(=O)(NCc1cccc2ccccc12)c1cc(Cl)c(Oc2cccc(N3CCNCC3)c2)s1 | -4.9% (inactive)
18 | COc1cc(NC(=O)c2cc(C3CC3)on2)c(OC)cc1Cl | -7.22% (inactive)
19 | O=C(Nc1ccc(Cl)cc1)C1CCCN(C(=O)c2cccc(-c3ccco3)c2)C1 (stereo not given) | 0.149% (inactive)
20 | Cc1ccc(N2CCN(CCC3NC(=O)c4ccccc43)CC2)cc1C (stereo not given) | 8.85% (inactive)

Row | SMILES | redox activity (% of DA3003)
21 | O=C(c1c(F)ccc(NS(=O)(=O)N2CC[C@@H](F)C2)c1F)c1c[nH]c2ncc(-c3cnc(C4CC4)nc3)cc12 | 6.89% (inactive)
22 | Fc1ccc2c(CCNCc3cccc(OCC(F)(F)C(F)F)c3)c[nH]c2c1 | -2.2% (inactive)
23 | O=C(N[C@@H]1CCCc2c1cnn2-c1ccc(F)cc1F)c1ccccn1 | 6.25% (inactive)
24 | C=CC(=O)N1CCN(C(=O)CNc2cc(-c3ccccc3Cl)c(Cl)cc2OC)CC1 | 4.23% (inactive)
25 | O=C(Nc1nc2cc(C(F)(F)F)cc(NC3CC3)n2n1)c1cccnc1 | -3.38% (inactive)
26 | Cc1cc2sc(NC(=O)Cc3ccccc3)nc2cc1Cl | -10% (inactive)
27 | CC(=O)C1=CCC2C3CC=C4CC(O)CC(O)C4(C)C3C(O)CC12C (stereo not given) | 1.57% (inactive)
28 | C[C@@H](NC(=O)c1ccc(C#Cc2cccc(F)c2)cn1)C(C)(C)O | 14.3% (inactive)
29 | Cc1ccc(-c2ncccn2)c(C(=O)N2C[C@H](COc3ccc(F)cn3)CC[C@H]2C)c1 | 13% (inactive)
30 | C=C1CC[C@@H]2[C@](C)(CO)[C@H](O)CC[C@@]2(C)[C@@H]1C/C=C1/C(=O)OCC1OC(=O)/C(=C/CO)C(O)C[C@@H]1C(=C)CC[C@@H]2[C@](C)(CO)[C@H](O)CC[C@]21C (stereo not given in full) | -15.2% [at 25.6 µM] (inactive)
31 | O=C(Nc1nc2ccc([N+](=O)[O-])cc2s1)C1CCCCC1 | -5.57% (inactive)
32 | Cc1cccc(-c2[nH]ncc2-c2ccc(F)c(-c3cnn(CCO)c3)c2)n1 | 5.54% (inactive)
33 | CC(C)(O)C1Cc2c(ccc(C(=O)CCc3ccccc3)c2O)O1 (stereo not given) | 15.6% (inactive)
34 | COc1ccc(-c2ccc3c(N4CCOCC4C)nc(N4CCOCC4C)nc3n2)cc1CO (stereo not given) | 17.6% (inactive)
35 | COC1CC(=O)C23C(=O)NC(Cc4c[nH]c5ccccc45)C2C(C)C2(C)OC2C3/C=C/CC(C)CC1O (stereo not given) | 2.41% [at 25.6 µM] (inactive)
36 | O=C(Nc1cc(C(F)(F)F)ccc1N1CCCCC1)c1ccncc1 | 5.77% (inactive)
37 | C=C1C(=O)O[C@H]2C1CCC(C)=C1C(=O)C=C(C)[C@@]12O (stereo not given in full) | 0.314% (inactive)
38 | CC(C)OC(=O)N1CCC(Oc2ncnc3c2cnn3-c2ccc(S(C)(=O)=O)cc2F)CC1 | -5.54% (inactive)
39 | NC(N)=NC(=O)c1cnn(-c2cccc3ncccc23)c1C1CC1 | -7.15% (inactive)
40 | O=C(NCCCc1ccccc1)C1CCC(CNS(=O)(=O)c2cccc3nsnc23)CC1 (stereo not given) | -3.16% (inactive)
